From PubChem BioAssay AID1776 (NMMLSC, 2009)
The campaign covered roughly 190,000 compounds. About 490 (0.26%) were called active. This excerpt belongs to a sample that is enriched for actives. A number with no mark means an inactive call. Cut-off read from the data, not from the text of the source: active = fluorescence above about 89; inactive = the rest.

Assay: green autofluorescence of compounds with GSH beads – biophysical, 488/530 nm, flow cytometry, artefact control, profiling panel (AID 1776);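 note: glutathione beads carrying GST-tagged Bcl family fusion proteins plus one bare bead set; values are compound well signal with DMSO vehicle wells as background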
Conditions: compound fluorescence 488/530 nm, at 10 µM, active compounds read high

Compound | fluorescence (KMESF)
CN(C)c1ccnc2sc(C(=O)c3ccccc3)c(N)c12 | 7
CC(C)(C)NC(=O)CN1CCC(NC(=O)C23CC4CC(CC(C4)C2)C3)CC1 | 20
Cc1cc(=O)[nH]c(SCc2cccc(F)c2)n1 | 31
CC/C(Cc1ccccc1)=N/NC(=O)CCn1nnc2ccccc21 | 12
CCCCC(O)(CCCC)C(=O)NN(C(=O)CCl)c1ccccc1 | 9
O=C(Nc1cc(Cl)cc(Cl)c1)C(NCCCO)c1ccccc1 (stereo not given) | 18
CC(C)c1nc(CNC(=O)CC2C(=O)NCCN2Cc2ccoc2)cs1 (stereo not given) | 15
CC(=O)Cc1nsc(NC(=O)c2ccc(Cl)cc2Cl)n1 | 10
COc1ccc(COC(=O)N/N=C(\C)CC(=O)Nc2ccc(Cl)cc2)cc1 | 5
Cc1ccc(CCC(=O)Nc2ncc(Cc3cc(Cl)ccc3Cl)s2)o1 | 7
CCC1C=C(c2ccccc2)C=CN=C1N(CC)CC (stereo not given) | 5
CCC(=O)N1CCC(C(N)=O)(N2CCCCC2)CC1 | 12
CCOC(=O)Cc1csc(NC(NC(=O)OCC)(C(F)(F)F)C(F)(F)F)n1 | 269 (active)
CC1(C)CC(=O)C(N=Nc2ccc(S(=O)(=O)N3CCCCCC3)cc2)=C(O)C1 | 11
CCOC(=O)CNC(=O)CSc1nnnn1-c1cc(C)ccc1C | 33
CCN(c1ccccc1)S(=O)(=O)c1ccc(N)cc1 | 14
O=C(Cc1c(F)cccc1Cl)Nc1ncc([N+](=O)[O-])s1 | 18
O=S(=O)(Nc1ccccc1N1CCOCC1)c1ccc(Cl)s1 | 266 (active)
O=C(Nc1ccccc1F)c1ccccc1-c1ccccc1 | 15
Cc1ccc(NS(=O)(=O)c2ccc(C)c(NC(=O)COc3ccc4ccccc4c3)c2)c(C)c1 | 15
Cc1ccnc2nc(C(=O)Nc3nnc(-c4ccccc4)o3)nn12 | 14
O=C(N/N=C/c1ccccn1)C12CC3CC(CC(C3)C1)C2 | 10
COc1cc(OC)c(C(=O)N2CCCC2)cc1OC | 10
Cc1ccc(C(C(=O)NCc2ccco2)N(CC2CCCO2)C(=O)Cn2nnc3ccccc32)cc1 (stereo not given) | 37
CC1CN(C(=S)SCC(=O)c2ccccc2)CC(C)O1 (stereo not given) | 18

Compound | fluorescence (KMESF)
CNc1nc2c(C)cccn2c(=O)c1C=Nc1ccc(OC)cc1 | 19
CCNc1nc(NC(C)C)nc(N2CC(=O)N(CC(=O)OCC)C2=N)n1 | 29
Cc1ccc(Cl)cc1NC(=O)COC(=O)CC(C)(C)C | 12
O=C(O)Cc1ccc(-c2ccccc2)cc1 | 21
CCOC(=O)C1=C(C)NC(SC)=NC1c1ccccc1 (stereo not given) | 34
CCCCC(NC(=O)c1cccc(Br)c1)C(=O)O (stereo not given) | 10
Brc1ccc(CSc2ccc(-c3ccco3)nn2)cc1 | 11
C/C(=N/NC(=S)Nc1ccccc1)c1ccc2c(c1)OCO2 | 5
O=S(=O)(Nc1cc(S(=O)(=O)N2CCOCC2)ccc1N1CCCC1)c1cccs1 | 19
COc1ccccc1OCCC(=O)OCC(=O)NCc1ccccc1 | 16
Cc1ccc(C(=O)O)cc1NC(=O)c1ccc(Cn2nc(C)c(Cl)c2C)o1 | 15
O=C(COc1ccc(NC(=O)c2ccccc2[N+](=O)[O-])cc1)c1ccc(F)cc1 | 23
COc1ccc(C)cc1S(=O)(=O)N(CC(=O)Nc1cccc([N+](=O)[O-])c1)c1ccc(C)cc1 | 11
CC1CN(C(=O)CN2C(=O)NC(C)(c3ccccc3)C2=O)CC(C)O1 (stereo not given) | 263 (active)
COc1cccc(OC)c1C(=O)NC(=S)NCc1ccco1 | 10
COc1cc([C@H](Cc2ccccc2)NC(C)=O)oc(=O)c1 | 18
COc1cccc(/C=C(/CC(=O)Nc2ccc(N3CCOCC3)cc2)c2nc3ccccc3s2)c1 | 13
NS(=O)(=O)c1ccc(NC(=S)NC(=O)c2cccc(Br)c2)cc1 | 19
Cc1cc(C)nc(Nc2cc([N+](=O)[O-])ccc2C)n1 | 10
Cc1ccc(Cl)cc1NC(=O)COC(=O)C1CCCCC1 | 249 (active)
CN1CCN(C(=O)N2c3ccccc3CCc3ccccc32)CC1 | 13
Cn1nccc1CNC(=O)c1ccnn1C | 9
Cc1cc(NS(=O)(=O)c2ccc(NC(=S)NC(=O)c3ccc(F)cc3Cl)cc2)no1 | 12
CCN(CC)Cc1nc2sc(C)c(C)c2c(=O)[nH]1 | 11
C#CCCCc1nc2ccccc2c(=O)n1N | 11

Compound | fluorescence (KMESF)
COC(=O)C1NN=C(C(=O)c2ccc(Br)cc2)C1c1cccc(Br)c1 (stereo not given) | 10
CSCC(=O)N1CCCC(C(=O)c2cc(F)ccc2F)C1 (stereo not given) | 11
S=c1[nH]ccn1-c1ccc(Cl)cc1 | 11
CC(C)(C)c1ccc(NC(=O)COC(=O)CCc2nc3ccccc3c(=O)[nH]2)cc1 | 11
O=C(COC(=O)CCCSc1nc2ccccc2[nH]1)Nc1ccc(Oc2ccccc2)cc1 | 11
CC(Oc1ccccc1)C(=O)NN1Cc2ccccc2C1=N (stereo not given) | 9
O=C(NCC1CCCCC1)c1cc(S(=O)(=O)N2CCCCC2)ccc1N1CCOCC1 | 10
CCc1ccc2ncc(C(=O)c3ccccc3)c(N3CCOCC3)c2c1 | 15
Cc1ccc(C)c(-n2nnnc2SCC(=O)c2c(N)n(C)c(=O)n(C)c2=O)c1 | 179 (active)
CCN(CC)C(=O)CN(c1cccc([N+](=O)[O-])c1)S(=O)(=O)c1ccccc1 | 52
COc1ccc(CCNC(=O)CCn2c(=O)c3ccccc3n(CC(=O)NCC3CCCO3)c2=O)cc1OC (stereo not given) | 70
Cc1cc(=O)[nH]c(SCc2cc(Cl)ccc2OC(F)F)n1 | 270 (active)
Cc1ccc(C(=O)NC(C)c2ccccc2)cc1Br (stereo not given) | 15
COc1ccc(/C=N/OCC(=O)N(Cc2ccccc2)c2ccccc2C(=O)O)cc1 | 6
CCOc1ccc(S(=O)(=O)N(CC(=O)O)c2ccccc2)cc1 | 264 (active)
O=c1[nH]c(-c2ccccc2)c(-c2ccccc2)[nH]1 | 20
O=C(CN1CCN(c2ccc(Cl)cc2)CC1)NCc1cccs1 | 18
Cc1cc(NC(=O)CN2C(=O)NC(CCc3ccccc3)C2=O)no1 (stereo not given) | 13
CCOc1ccc(S(=O)(=O)N/N=C(\C)c2ccc(Cl)c(Cl)c2Cl)cc1 | 18
COc1cc([N+](=O)[O-])ccc1NC(=O)CN1CCCC1 | 10
Cc1ccc(CC2S/C(=C(/C#N)C(=O)N3CCOCC3)N(c3ccccc3)C2=O)cc1 (stereo not given) | 25
CCN1C(=O)/C(=c2\s/c(=C3\Sc4ccccc4N3C)c(=O)n2C)N(C)C1=S | 15
Cc1ccc(-c2cn3cc([N+](=O)[O-])ccc3n2)cc1 | 13
CCN(Cc1ccccc1)S(=O)(=O)c1cc(C(=O)O)ccc1OC | 14
O=C(NCCCN1CCOCC1)c1ccc(N2CCCC2)c([N+](=O)[O-])c1 | 15

Compound | fluorescence (KMESF)
CN(C)CC(C)(C)CNC(=O)c1cc(Br)cc(Br)c1O | 12
CCOc1cc(/C=N/NC(=O)OC)ccc1OCCSc1ccc(Cl)cc1 | 13
Cc1ccc(C)c(-n2ccnc2SCC(N)=O)c1 | 20
Cc1ccccc1-n1nnnc1SCCCC(=O)c1ccc(F)cc1 | 11
OCCC1CN(Cc2ccccc2-c2ccco2)CCN1Cc1ccsc1 (stereo not given) | 17
CC1(c2ccccc2Cl)NC(=O)N(CC(=O)NC(=O)NCc2ccco2)C1=O (stereo not given) | 27
CCCCCC(=O)Nc1ccc(S(=O)(=O)Nc2ccc(Cl)nn2)cc1 | 11
CCOC(=O)C1CCN(c2ccc(C(=O)O)cc2[N+](=O)[O-])CC1 | 14
Cc1cccc2c(=O)n3c(nc12)CCCCC3 | 267 (active)
CCOC(=O)c1sc(NC(=O)CSc2nc3c(c(=O)n2-c2ccccc2)SCC3)c(C(=O)OCC)c1C | 16
Cc1cccc(C(=O)OCC(=O)Nc2sc3c(c2C#N)CCC3)c1 | 5
Cc1nccc(-c2ccc(-n3c(C)ccc3C)cc2)n1 | 9
O=C(CSc1ccc([N+](=O)[O-])cn1)Nc1ccc(N2CCOCC2)cc1 | 16
Nc1nc(SCC(=O)NN(c2ccccc2)c2ccccc2)n[nH]1 | 7
CC[C@H]1OC(=O)[C@H](C)[C@@H](O[C@H]2C[C@@](C)(OC)[C@@H](O)[C@H](C)O2)[C@H](C)[C@@H](O[C@@H]2O[C@H](C)C[C@H](N(C)C)[C@H]2O)[C@](C)(O)C[C@@H](C)[C@@H]2N[C@@H](COCCOC)O[C@H]([C@H]2C)[C@]1(C)O | 22
Cc1cc([N+](=O)[O-])ccc1NC(=O)c1ccc(NC(=O)C(C)C)cc1 | 17
CCc1nnc(NC(=O)c2nc3nccc(C)n3n2)s1 | 259 (active)
Cc1nn(-c2ccc([N+](=O)[O-])cc2)c(N)c1-c1ccccc1 | 8
OC(COc1cccc2ccccc12)CN1CCN(c2ccccn2)CC1 (stereo not given) | 265 (active)
Cc1ccc(CN(Cc2cccnc2)C(=S)Nc2cc(Cl)ccc2C)cc1 | 15
COc1cc(CN2CCN(Cc3ccc(C)cc3)CC2)c([N+](=O)[O-])cc1OC | 14
CCOC(=O)C1(Cc2cccc(OC)c2)CCN(Cc2csc(C(C)=O)c2)CC1 | 17
COc1ccc(CN2C(=O)CC(Cc3ccc(C)cc3)C2=O)cc1OC (stereo not given) | 10
O=C(NCc1cccnc1)c1nc(-c2cccs2)no1 | 15
CCOC(=O)CC(=O)CSc1nc(-c2ccccc2)cc(-c2ccc(Cl)cc2)c1C#N | 8
